According to ChEMBL document CHEMBL5724796, “Tm Shift (DSF) assay results for EUbOPEN Chemogenomics Library” (2024):

Assays:
Conditions in all cases: Compound concentration 20.0 uM
[1] = target: Tyrosine-protein kinase ABL1 (Homo sapiens) (UniProt P00519)
[2] = target: Bromodomain-containing protein 4 (Homo sapiens) (UniProt O60885)
[3] = target: Cyclin-dependent kinase 2 (Homo sapiens) (UniProt P24941)
[4] = target: Casein kinase I isoform delta (Homo sapiens) (UniProt P48730)
[5] = target: Glycogen synthase kinase-3 beta (Homo sapiens) (UniProt P49841)
[6] = target: Mitogen-activated protein kinase 1 (Homo sapiens) (UniProt P28482)
[7] = target: T1, Aurora kinase A (Homo sapiens) (UniProt O14965)
T1 sequence (whole entry): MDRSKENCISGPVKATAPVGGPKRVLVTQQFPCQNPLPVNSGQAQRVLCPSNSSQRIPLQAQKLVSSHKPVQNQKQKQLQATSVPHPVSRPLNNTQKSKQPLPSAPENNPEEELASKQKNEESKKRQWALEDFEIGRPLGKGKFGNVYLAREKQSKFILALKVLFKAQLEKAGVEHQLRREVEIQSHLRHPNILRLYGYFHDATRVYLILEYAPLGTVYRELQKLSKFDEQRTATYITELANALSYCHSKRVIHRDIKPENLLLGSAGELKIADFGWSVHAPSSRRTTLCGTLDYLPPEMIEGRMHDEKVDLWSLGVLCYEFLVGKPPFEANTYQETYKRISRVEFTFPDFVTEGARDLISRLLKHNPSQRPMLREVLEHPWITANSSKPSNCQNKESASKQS

[8] = target: T2, Transcription intermediary factor 1-alpha (Homo sapiens) (UniProt O15164)
T2 sequence (whole entry): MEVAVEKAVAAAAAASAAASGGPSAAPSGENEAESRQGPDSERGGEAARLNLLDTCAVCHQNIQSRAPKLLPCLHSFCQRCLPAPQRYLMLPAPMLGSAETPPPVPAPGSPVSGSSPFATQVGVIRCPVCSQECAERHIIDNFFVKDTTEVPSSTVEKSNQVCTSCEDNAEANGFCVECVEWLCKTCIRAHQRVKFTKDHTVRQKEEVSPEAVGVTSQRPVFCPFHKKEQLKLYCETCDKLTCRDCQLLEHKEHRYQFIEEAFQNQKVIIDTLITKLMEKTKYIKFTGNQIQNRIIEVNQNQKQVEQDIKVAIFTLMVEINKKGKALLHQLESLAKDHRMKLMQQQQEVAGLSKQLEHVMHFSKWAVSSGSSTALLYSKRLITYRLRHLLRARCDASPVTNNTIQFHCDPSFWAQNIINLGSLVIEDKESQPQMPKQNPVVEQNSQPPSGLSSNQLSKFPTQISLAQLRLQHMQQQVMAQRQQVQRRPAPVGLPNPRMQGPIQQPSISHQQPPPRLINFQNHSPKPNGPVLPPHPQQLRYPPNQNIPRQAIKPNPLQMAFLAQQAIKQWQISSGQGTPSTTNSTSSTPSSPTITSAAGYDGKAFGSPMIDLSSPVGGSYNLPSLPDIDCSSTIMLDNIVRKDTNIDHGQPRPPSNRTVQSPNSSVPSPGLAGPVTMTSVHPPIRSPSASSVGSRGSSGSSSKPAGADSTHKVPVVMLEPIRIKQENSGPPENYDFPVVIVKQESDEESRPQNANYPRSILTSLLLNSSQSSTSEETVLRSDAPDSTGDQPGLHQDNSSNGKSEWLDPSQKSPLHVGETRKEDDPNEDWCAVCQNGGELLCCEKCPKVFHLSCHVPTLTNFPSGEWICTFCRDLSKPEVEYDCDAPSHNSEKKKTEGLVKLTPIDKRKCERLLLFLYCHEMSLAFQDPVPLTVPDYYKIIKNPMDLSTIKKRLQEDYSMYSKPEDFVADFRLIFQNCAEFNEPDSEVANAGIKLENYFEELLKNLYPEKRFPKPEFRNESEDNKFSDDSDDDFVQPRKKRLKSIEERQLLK

Tyrosine-protein kinase ABL1 (Homo sapiens), sequence (P00519 whole entry): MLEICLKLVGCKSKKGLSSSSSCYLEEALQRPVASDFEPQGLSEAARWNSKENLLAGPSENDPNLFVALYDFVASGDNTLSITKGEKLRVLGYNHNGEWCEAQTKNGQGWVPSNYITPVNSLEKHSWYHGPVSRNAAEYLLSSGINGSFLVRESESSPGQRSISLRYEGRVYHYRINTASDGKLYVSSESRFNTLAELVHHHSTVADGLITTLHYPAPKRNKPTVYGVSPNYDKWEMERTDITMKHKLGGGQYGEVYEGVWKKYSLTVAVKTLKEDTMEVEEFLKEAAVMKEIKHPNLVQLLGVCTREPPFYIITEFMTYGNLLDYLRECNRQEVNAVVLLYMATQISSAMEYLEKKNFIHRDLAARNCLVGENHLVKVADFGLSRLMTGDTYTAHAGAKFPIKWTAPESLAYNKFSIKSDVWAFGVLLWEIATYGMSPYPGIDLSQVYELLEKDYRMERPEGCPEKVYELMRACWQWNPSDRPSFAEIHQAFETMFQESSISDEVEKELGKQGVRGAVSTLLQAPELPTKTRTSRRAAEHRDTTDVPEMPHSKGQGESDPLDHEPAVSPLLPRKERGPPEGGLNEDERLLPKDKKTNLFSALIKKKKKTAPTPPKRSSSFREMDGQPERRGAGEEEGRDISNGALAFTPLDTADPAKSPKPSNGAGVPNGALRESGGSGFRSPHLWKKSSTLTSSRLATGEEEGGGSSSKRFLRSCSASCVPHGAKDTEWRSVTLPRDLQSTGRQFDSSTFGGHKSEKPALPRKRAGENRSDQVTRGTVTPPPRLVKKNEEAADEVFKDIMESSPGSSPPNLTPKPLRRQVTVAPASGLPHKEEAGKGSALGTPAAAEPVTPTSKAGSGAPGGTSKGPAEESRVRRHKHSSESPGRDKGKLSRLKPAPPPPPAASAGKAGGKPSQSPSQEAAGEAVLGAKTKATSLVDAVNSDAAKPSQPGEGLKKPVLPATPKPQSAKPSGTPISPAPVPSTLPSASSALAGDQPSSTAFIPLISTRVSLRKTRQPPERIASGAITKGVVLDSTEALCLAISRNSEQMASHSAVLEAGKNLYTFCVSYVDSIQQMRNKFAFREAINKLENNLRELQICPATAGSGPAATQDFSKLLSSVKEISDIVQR
Glycogen synthase kinase-3 beta (Homo sapiens), sequence (P49841 whole entry, looked up): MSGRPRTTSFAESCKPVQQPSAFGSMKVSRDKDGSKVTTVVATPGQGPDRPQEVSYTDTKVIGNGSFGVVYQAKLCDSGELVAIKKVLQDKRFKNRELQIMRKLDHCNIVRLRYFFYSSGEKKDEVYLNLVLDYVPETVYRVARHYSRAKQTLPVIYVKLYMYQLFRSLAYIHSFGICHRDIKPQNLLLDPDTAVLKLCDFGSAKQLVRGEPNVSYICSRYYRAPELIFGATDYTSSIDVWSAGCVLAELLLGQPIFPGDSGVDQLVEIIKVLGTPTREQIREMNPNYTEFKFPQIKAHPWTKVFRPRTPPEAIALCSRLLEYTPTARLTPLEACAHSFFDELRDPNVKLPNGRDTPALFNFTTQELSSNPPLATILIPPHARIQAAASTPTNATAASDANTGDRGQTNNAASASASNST
Mitogen-activated protein kinase 1 (Homo sapiens), sequence (P28482 whole entry): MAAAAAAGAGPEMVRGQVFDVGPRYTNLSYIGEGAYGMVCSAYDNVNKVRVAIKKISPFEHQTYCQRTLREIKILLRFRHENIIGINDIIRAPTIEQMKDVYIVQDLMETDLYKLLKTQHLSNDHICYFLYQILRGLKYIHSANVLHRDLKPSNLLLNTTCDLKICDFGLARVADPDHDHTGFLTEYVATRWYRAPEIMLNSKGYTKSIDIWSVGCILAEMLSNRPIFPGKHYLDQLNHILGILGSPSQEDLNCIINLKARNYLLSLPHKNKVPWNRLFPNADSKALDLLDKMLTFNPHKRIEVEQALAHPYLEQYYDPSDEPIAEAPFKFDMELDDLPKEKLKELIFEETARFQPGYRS
Casein kinase I isoform delta (Homo sapiens), sequence (P48730 whole entry, looked up, canonical isoform): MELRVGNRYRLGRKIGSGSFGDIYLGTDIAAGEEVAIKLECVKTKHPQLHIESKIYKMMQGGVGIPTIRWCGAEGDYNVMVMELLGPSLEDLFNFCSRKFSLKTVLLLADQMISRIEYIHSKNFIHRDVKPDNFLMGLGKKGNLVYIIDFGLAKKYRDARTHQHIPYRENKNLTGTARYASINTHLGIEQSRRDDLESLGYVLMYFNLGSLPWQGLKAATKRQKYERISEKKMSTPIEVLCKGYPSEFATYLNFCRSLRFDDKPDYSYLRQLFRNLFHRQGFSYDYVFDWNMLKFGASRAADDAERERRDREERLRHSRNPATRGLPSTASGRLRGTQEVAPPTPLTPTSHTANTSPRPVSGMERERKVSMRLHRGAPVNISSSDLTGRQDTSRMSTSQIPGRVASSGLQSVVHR

Structure (SMILES)	ΔTm [1]	ΔTm [2]	ΔTm [3]	ΔTm [4]	ΔTm [5]	ΔTm [6]	ΔTm [7]	ΔTm [8]
O=c1[nH]c(N2CCC3(CC2)CN(CCO)c2cc(F)cc(F)c23)nc2c1CCCC2	0.43 °C	-3.2 °C	0.1 °C	-0.13 °C	-1.32 °C	0.22 °C	-0.79 °C	-1.21 °C
Cc1ccc(NC2=CC(=O)c3sc(C)nc3C2=O)cc1	0.31 °C	-1.66 °C	0.97 °C	-0.17 °C	-0.8 °C	0.04 °C	-0.65 °C	-1.44 °C
Cc1cc(OCc2nnc(SC3CCCC3)n2-c2cccnc2)ccc1-c1ccc(S(C)(=O)=O)cc1	-1.4 °C	-2.52 °C	0.2 °C	-0.2 °C	-4.14 °C	0 °C	-1.26 °C	0.18 °C
CC(=O)N[C@@H](CC(=O)O)C(=O)N[C@@H](CC(N)=O)C(=O)N[C@@H](CC(C)C)C(=O)N[C@H](C=O)CC(=O)O	0.21 °C	-3.48 °C	0.27 °C	-0.23 °C	-0.99 °C	0.1 °C	-0.95 °C	0.8 °C
CC(=O)NCC(=O)N1CCC[C@@H]1B(O)O	0.26 °C	-0.72 °C	1.18 °C	-0.18 °C	-0.78 °C	0.14 °C	-1.86 °C	0.93 °C
O=C(CN1CCN(c2ccc(F)cn2)CC1)Nc1nc2c(s1)CCCC2	0.42 °C	-2.75 °C	0.14 °C	-0.25 °C	0.02 °C	0.86 °C	-1.16 °C	-2.28 °C
CS(=O)(=O)c1ccc(Oc2cc(F)cc(C#N)c2)c2c1[C@H](O)[C@H](F)[C@@H]2F	0.05 °C	2.78 °C	0.17 °C	-0.33 °C	-0.61 °C	0.64 °C	-2.09 °C	1.99 °C
O=C1COc2c(cccc2[C@@H](O)CNCCN(C(=O)CCNCCc2ccc(Cl)c(Cl)c2)C2CCCCC2)N1	0.38 °C	-1.19 °C	0.73 °C	0.16 °C	0.42 °C	0.56 °C	-1.62 °C	1.39 °C
COCCOc1cc(CC2CCN(CCc3ccc4c(c3)C(=O)CCO4)CC2)ccc1Br	0.83 °C	-2.23 °C	0.15 °C	-0.07 °C	-0.17 °C	0.56 °C	-2.41 °C	-0.98 °C
COc1cc(Cl)ccc1C1=CN(c2ccc(-c3ccccc3OC)cc2)C2=NCCCN12	0.67 °C	-3.63 °C	-0.6 °C	-0.21 °C	-0.51 °C	-0.14 °C	-2.63 °C	-1.41 °C
O=C(c1cc(Cc2n[nH]c(=O)c3ccccc23)ccc1F)N1CCn2nc(C(F)(F)F)nc2C1	0.72 °C	-2.42 °C	0.1 °C	-0.28 °C	-0.21 °C	0.61 °C	-2.34 °C	-0.51 °C
CC1(C)c2cccc(C(=O)NO)c2CN1c1cnc(C(F)(F)F)cn1	0.41 °C	-2.93 °C	-2.1 °C	0.64 °C	0 °C	0 °C	-2.98 °C	-1.07 °C
Cn1ncnc1[C@H]1C2=c3c(cc(F)cc3=N[C@@H]1c1ccc(F)cc1)C(=O)NN2	0.89 °C	0.71 °C	0.22 °C	-0.5 °C	0.19 °C	0.14 °C	-1.59 °C	0.57 °C
CC(=O)N1CCc2c(c(N3CCCc4cc(-c5cnn(C)c5)c(C(F)F)cc43)nn2C2CCOCC2)C1	0.45 °C	0.99 °C	-0.16 °C	0.23 °C	-0.52 °C	-0.44 °C	-1.07 °C	-1.11 °C
CC(C)Cn1c(=O)n(C)c(=O)c2c(C(=O)N3CC[C@@H](O)C3)c(Cc3ccnc4ccccc34)sc21	-0.39 °C	2.2 °C	0.16 °C	0.09 °C	-1.09 °C	0.11 °C	-0.87 °C	2.02 °C
CC(=O)O[C@]1(C(C)=O)CC[C@H]2[C@@H]3C=C(Cl)C4=CC(=O)[C@@H]5C[C@@H]5[C@]4(C)[C@H]3CC[C@@]21C	0.36 °C	-1.71 °C	0.15 °C	0.16 °C	-0.72 °C	-0.22 °C	-1.49 °C	-1.08 °C
Cc1cc(C)c(CNC(=O)c2cc(Cl)c3c(c2C)O[C@@](C)([C@H]2CC[C@H](N(C)C)CC2)O3)c(=O)[nH]1	0.37 °C	-1.88 °C	0.46 °C	0.43 °C	-0.76 °C	0.07 °C	-0.52 °C	-2.02 °C
CCC[C@H]1CNCc2c1[nH]c(=O)c(C#N)c2N1CCC2(CC1)CC2	0.01 °C	-1.65 °C	-0.06 °C	0.15 °C	-0.31 °C	-0.08 °C	-0.93 °C	-1.34 °C
CCCN1CCN(c2ccc(C(=O)NC3(C(=O)NCC#N)CCCCC3)cc2)CC1	0.17 °C	-1.33 °C	0.57 °C	0.09 °C	-0.34 °C	-0.16 °C	-0.29 °C	-0.56 °C
Cc1nc(F)ccc1-c1cc(Cn2ccn(C)c2=N)cc(C(=O)NCc2ccc(Cl)c(Cl)c2)c1	0.39 °C	-2.09 °C	-0.77 °C	0.13 °C	-0.9 °C	-0.24 °C	-0.34 °C	-1.96 °C
O=c1c2nnc(C3CCOCC3)n2cc(Br)n1CC1CCCC1	0.74 °C	-2.93 °C	0.35 °C	-0.32 °C	-0.29 °C	0.23 °C	-1.77 °C	-0.67 °C
O=C(c1cccc(-c2ccc(-c3cn(C(=O)N4CCCCC4c4ccccc4)nn3)cc2)c1)N1CCCCC1 (centres undefined)	1.85 °C	11.3 °C	0.3 °C	0.93 °C	-2.22 °C	1.43 °C	4.6 °C	-0.32 °C
CC(=O)N[C@@H](C)C(=O)N[C@@H](CCC(=O)O)C(=O)N[C@H](C(=O)N[C@@H](C=O)CC(=O)O)C(C)C	0.22 °C	-2.8 °C	-0.37 °C	0.14 °C	-0.69 °C	0.23 °C	-1.91 °C	-0.66 °C
